Assay [1] has as its target Oxysterols receptor LXR-beta (Homo sapiens) (UniProt P55055). Put plainly: ATG_LXRb_TRANS: Attagene TRANS-FACTORIAL HepG2 Assay for human Liver X Receptor beta (LXRb) (AID 2282981). The following applies: HepG2 Attagene TRANS GAL4-LXRb reporter, mRNA. A digest of the protocol:
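Liver-derived HepG2 cells transfected with Gal4-responsive reporters were dosed for 24 h. Activation was scored as rise in reporter mRNA, by RT-PCR and capillary electrophoresis, above DMSO baseline.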

Assay [2] in a line: ATG_M_06_TRANS: Attagene TRANS-FACTORIAL HepG2 Assay for M06 Transcription Factor (Internal Marker) (AID 2282983).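 Also: reporter transcript level by RT-PCR then capillary electrophoresis fluorescence.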 The following applies: HepG2 Attagene TRANS M06 internal marker reporter. A digest of the protocol:
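Human liver HepG2 cells bearing transiently transfected chimeric NR-GAL4 reporter units were treated with chemicals for 24 h. Total RNA was reverse-transcribed, reporter sequences amplified and labelled, then quantified by capillary electrophoresis. Activity was fitted upward relative to DMSO.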

Assay [3] addresses Nuclear receptor subfamily 4 group A member 2 (Homo sapiens) (UniProt P43354). Kind of assay: ATG_NURR1_TRANS: Attagene TRANS-FACTORIAL HepG2 Assay for human Nuclear Receptor Related Protein 1 (NURR1) (AID 2282985). The settings on record: HepG2 Attagene TRANS reporter, mRNA readout. A digest of the protocol: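 Chimeric NR-Gal4 proteins were expressed in human HepG2 cells bearing GAL4-UAS reporter units, and induced reporter mRNA was quantified 24 h post-dosing by RT-PCR and capillary electrophoresis.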

The target of assay [4] is Transcriptional activator Myb (Homo sapiens) (UniProt P10242). Kind of assay: ATG_Myb_CIS: Attagene CIS-FACTORIAL HepG2 Assay for human Myeloblastosis (Myb) Proto-Oncogene Transcription Factor (AID 2282986; active = hit-call score of the fitted dose curve at least 0.9, where 1 is the maximum; inactive = score below 0.9). The following applies: HepG2 Attagene CIS-FACTORIAL Myb reporter transcription; actives raise or lower the signal. The essentials:
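Steps: transfect HepG2 with cis-regulated reporter units; dose with chemical for 24 h; isolate RNA, reverse-transcribe, PCR-amplify and FAM-label reporter sequences; digest with HpaI; resolve by capillary electrophoresis. Activity fitted in both directions relative to DMSO.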

For assay [5], the target named is Oxysterols receptor LXR-alpha (Homo sapiens) (UniProt Q13133). Kind of assay: ATG_LXRa_TRANS: Attagene TRANS-FACTORIAL HepG2 Assay for human Liver X Receptor alpha (LXRa) (AID 2282980). The settings on record: HepG2 Attagene TRANS reporter, LXRa transactivation. The essentials:
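Transient HepG2 transfectants, 24 h dosing, RT-PCR/CE mRNA reporter quantitation; gain-of-signal vs DMSO.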

Assay [6] has as its target Hepatocyte nuclear factor 4-alpha (Homo sapiens) (UniProt P41235). Kind of assay: ATG_HNF4a_TRANS: Attagene TRANS-FACTORIAL HepG2 Assay for human Hepatocyte Nuclear Factor 4 alpha (HNF4a) (AID 2282982). The following applies: HepG2 HNF4a transactivation reporter, mRNA readout. The essentials: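 Using HepG2 liver cells transfected with GAL4-UAS reporter units, chemical-induced mRNA increases were assessed after 24 hours. Fluorescent RT-PCR fragments were separated by capillary electrophoresis and compared with DMSO negative controls.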

Assay [7] is described as follows: ATG_M_32_TRANS: Attagene TRANS-FACTORIAL HepG2 Assay for M32 Transcription Factor (Internal Marker) (AID 2282984).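 Also: transcript level of a background control reporter unit measured by RT-PCR and capillary electrophoresis.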 The following applies: HepG2 Attagene TRANS M32 internal marker reporter. A digest of the protocol:
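Fluorescence-detected mRNA induction, HepG2 liver cells, 24 h after dosing. Multiple GAL4-UAS reporter units introduced by transient transfection; background-control endpoint analysed for gain of signal against DMSO.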

Results filed as inconclusive are left out. Calls of active or inactive are those of the source. The calls were made as follows, unless noted: active = hit-call score of the fitted dose curve at least 0.9, where 1 is the maximum; inconclusive = response in the unintended direction; inactive = score below 0.9.

Nuclear receptor subfamily 4 group A member 2 (Homo sapiens), sequence (P43354 whole entry, looked up, the tested form may be a part): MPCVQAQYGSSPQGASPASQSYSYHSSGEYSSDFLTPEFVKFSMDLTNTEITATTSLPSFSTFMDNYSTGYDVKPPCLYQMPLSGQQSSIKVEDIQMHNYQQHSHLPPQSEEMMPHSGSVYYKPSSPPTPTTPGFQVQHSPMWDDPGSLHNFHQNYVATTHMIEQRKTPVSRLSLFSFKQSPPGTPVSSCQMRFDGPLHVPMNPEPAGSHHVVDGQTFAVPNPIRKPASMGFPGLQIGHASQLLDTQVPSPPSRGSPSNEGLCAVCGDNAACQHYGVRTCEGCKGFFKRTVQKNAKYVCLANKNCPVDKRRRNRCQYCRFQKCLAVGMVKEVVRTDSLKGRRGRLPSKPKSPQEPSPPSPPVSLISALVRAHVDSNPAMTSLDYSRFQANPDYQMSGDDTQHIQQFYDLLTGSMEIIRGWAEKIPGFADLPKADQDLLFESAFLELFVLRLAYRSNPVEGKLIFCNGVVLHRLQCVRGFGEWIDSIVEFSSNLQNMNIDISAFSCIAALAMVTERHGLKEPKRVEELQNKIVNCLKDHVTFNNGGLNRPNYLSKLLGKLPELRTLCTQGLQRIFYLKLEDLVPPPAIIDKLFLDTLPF
Transcriptional activator Myb (Homo sapiens), sequence (P10242 whole entry, looked up): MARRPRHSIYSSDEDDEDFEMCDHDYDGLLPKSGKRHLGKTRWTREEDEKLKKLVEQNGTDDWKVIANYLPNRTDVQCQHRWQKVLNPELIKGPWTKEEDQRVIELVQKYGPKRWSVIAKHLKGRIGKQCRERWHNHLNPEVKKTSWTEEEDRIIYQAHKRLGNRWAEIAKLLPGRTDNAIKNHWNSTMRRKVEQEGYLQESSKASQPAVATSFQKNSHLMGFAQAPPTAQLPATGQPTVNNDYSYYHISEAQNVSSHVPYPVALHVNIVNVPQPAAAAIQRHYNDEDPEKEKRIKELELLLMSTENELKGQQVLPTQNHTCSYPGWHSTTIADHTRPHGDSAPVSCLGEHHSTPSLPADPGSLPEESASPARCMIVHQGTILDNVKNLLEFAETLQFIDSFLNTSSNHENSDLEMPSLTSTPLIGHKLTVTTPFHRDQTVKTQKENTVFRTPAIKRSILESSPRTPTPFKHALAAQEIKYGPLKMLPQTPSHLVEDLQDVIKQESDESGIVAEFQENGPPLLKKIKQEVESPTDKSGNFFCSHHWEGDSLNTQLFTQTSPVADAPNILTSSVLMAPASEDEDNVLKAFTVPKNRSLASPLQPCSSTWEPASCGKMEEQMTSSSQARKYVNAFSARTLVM
Oxysterols receptor LXR-alpha (Homo sapiens), sequence (Q13133 whole entry, looked up): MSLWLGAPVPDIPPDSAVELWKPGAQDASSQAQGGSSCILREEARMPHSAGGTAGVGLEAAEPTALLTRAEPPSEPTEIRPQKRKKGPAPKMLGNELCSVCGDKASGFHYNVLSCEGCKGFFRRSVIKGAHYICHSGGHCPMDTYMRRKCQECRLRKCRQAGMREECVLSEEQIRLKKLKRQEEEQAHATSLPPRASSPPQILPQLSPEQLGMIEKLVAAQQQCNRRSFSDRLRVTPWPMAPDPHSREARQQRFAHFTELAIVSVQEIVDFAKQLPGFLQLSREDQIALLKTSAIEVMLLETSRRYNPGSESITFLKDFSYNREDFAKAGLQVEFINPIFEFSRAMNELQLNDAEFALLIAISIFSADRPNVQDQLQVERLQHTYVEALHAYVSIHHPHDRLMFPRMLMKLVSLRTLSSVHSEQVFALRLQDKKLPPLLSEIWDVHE
Hepatocyte nuclear factor 4-alpha (Homo sapiens), sequence (P41235 whole entry, looked up, the tested form may be a part): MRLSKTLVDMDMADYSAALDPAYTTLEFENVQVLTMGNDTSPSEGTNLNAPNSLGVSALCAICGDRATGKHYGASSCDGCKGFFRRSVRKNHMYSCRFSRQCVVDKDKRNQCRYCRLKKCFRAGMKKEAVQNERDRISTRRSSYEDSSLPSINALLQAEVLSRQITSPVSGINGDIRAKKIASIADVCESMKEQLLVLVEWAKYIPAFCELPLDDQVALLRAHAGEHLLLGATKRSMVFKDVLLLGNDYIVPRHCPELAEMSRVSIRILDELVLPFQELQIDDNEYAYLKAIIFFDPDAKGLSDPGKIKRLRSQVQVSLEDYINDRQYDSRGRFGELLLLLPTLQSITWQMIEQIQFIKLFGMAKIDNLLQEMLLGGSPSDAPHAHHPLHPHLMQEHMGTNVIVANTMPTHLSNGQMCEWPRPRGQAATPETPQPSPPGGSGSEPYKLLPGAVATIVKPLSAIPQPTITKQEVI
Oxysterols receptor LXR-beta (Homo sapiens), sequence (P55055 whole entry, looked up, the tested form may be a part): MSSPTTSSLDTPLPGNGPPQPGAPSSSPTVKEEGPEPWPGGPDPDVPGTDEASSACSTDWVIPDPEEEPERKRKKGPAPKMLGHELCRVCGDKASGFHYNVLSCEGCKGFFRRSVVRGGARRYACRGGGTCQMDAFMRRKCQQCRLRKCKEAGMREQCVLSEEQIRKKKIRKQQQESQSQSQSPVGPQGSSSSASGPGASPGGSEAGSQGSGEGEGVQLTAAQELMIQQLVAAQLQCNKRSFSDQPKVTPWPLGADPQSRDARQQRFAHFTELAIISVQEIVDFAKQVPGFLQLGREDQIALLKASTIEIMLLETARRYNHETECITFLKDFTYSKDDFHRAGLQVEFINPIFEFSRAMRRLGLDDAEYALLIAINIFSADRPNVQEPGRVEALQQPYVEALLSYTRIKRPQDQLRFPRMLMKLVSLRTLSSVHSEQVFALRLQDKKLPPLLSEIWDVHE

Regarding `C=C(C)[C@@H]1CC=C(C)CC1`, the outcome in assay [1], in assay [2], in assay [3] and in assay [4] was inactive.

Consider `O=C(O)CCC(=O)O`, for which the compound was called inactive in assay [5], in assay [3] and in assay [4].

On to `CCCc1ccc(O)c(OC)c1`, for which the compound was called inactive in assay [2] and in assay [4].

On to `O=C1CCCCCCCCCCCN1`, for which the call in assay [5], in assay [2] and in assay [4] was inactive.

Take `CC1=CCC2CC1C2(C)C` (centres undefined): the compound was classed as inactive in assay [6], in assay [2], in assay [7], in assay [3] and in assay [4].

As for `C=CC(=O)NCOCCCC`, the result in assay [2], in assay [7], in assay [3] and in assay [4] was inactive.

Regarding `CC(C)CC(=O)OCc1ccccc1`, the compound was called inactive in assay [2], in assay [3] and in assay [4].

With `Nc1ccc(C(=O)O)cc1`, the call in assay [6], in assay [7], in assay [3] and in assay [4] was inactive.

On to `COC(=O)c1ccccc1C`, for which the call in assay [6], in assay [3] and in assay [4] was inactive.

Take `CCCCOC(=O)C(C)CC` (centres undefined): the call in assay [2], in assay [3] and in assay [4] was inactive.

Consider `CC(=O)OCCc1ccccc1`, for which the call in assay [2], in assay [7] and in assay [4] was inactive.

As to `O=C1CCCCC1C1CCCCC1` (centres undefined), the compound was called inactive in assay [5], in assay [3] and in assay [4].

Consider `CC(C)c1ccc(O)c(C(C)C)c1`, for which the call in assay [5], in assay [2], in assay [7], in assay [3] and in assay [4] was inactive.

For the compound `O=C(Oc1ccccc1)c1ccccc1O`, the result in assay [1], in assay [2], in assay [3] and in assay [4] was inactive.

Regarding `C[Si](C)(C)N[Si](C)(C)C`, the call in assay [6], in assay [2] and in assay [4] was inactive.

`CCCC=C(C=O)CC`: the compound was classed as inactive in assay [1], in assay [6], in assay [2], in assay [3] and in assay [4].

For the compound `CC1=NN(c2ccc(S(=O)(=O)O)cc2)C(=O)C1N=Nc1ccccc1` (centres undefined), the compound was classed as inactive in assay [1], in assay [2], in assay [7], in assay [3] and in assay [4].

As for `COc1cc(O)c(C(=O)c2ccccc2)cc1S(=O)(=O)O`, the call in assay [5], in assay [2], in assay [3] and in assay [4] was inactive.

With `O=C(O)/C=C/c1ccccc1`, the call in assay [2], in assay [7], in assay [3] and in assay [4] was inactive.

Turning to `CC(=O)CC(=O)Nc1ccccc1C`, the compound was classed as inactive in assay [2] and in assay [4].

`CC1OC(=O)C(C)OC1=O` (centres undefined): the compound was classed as inactive in assay [6], in assay [2], in assay [7], in assay [3] and in assay [4].

Regarding `CCCCCCO`, the result in assay [1], in assay [6], in assay [2], in assay [3] and in assay [4] was inactive.

For the compound `O=C(O)C1CCC(C(=O)O)CC1` (centres undefined), the compound was called inactive in assay [2], in assay [3] and in assay [4].

Consider `NC(=O)Nc1ccccc1`, for which the result in assay [7] and in assay [4] was inactive.

As for `Cc1cc(C)c(C=O)c(C)c1`, the call in assay [1], in assay [6] and in assay [4] was inactive.

Broadly, the AC50 is the concentration at which the activity in the assay is half-maximal. Regarding `CCCCCCCCCC[N+](C)(CCCCCCCCCC)CCC[Si](OC)(OC)OC`, the compound was called inactive in assay [1], in assay [6] and in assay [3]. For the same compound, in assay [4], the AC50 is 15.9 µM (active).

On to `C1CNCCN1`, for which the outcome in assay [2], in assay [7] and in assay [4] was inactive.

In the case of `C=CC(=O)OCC(C)OCC(C)OCC(C)OC(=O)C=C` (centres undefined), the compound was classed as inactive in assay [1], in assay [6], in assay [2] and in assay [7]. For the same compound, the AC50 in assay [4] is 65.2 µM (active).

`CN(C)Cc1cc(CN(C)C)c(O)c(CN(C)C)c1`: the call in assay [6], in assay [2], in assay [3] and in assay [4] was inactive.

On to `COc1nccnc1CC(C)C`, for which the result in assay [1], in assay [2] and in assay [4] was inactive.

Regarding `Nc1ccc(Cl)c(N)c1`, the result in assay [5], in assay [2], in assay [7], in assay [3] and in assay [4] was inactive.

Consider `C=CC(=O)NC(C)(C)C`, for which the compound was called inactive in assay [1], in assay [6], in assay [2], in assay [3] and in assay [4].
